p53null 39C tox: selectivity test: cytotoxicity in p53 null cells, nonpermissive temperature; H1299 p53-null (neo) cells, 39C, ATPlite viability, 24 h; Potency, µM (highest dose often 46.1 µM), hits mostly cytotoxic; actives 0.97% (n = 55,000); AID 904; also: nearly all actives have a fitted effect of over 50% in size
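Temperature-shift cytotoxicity format: compound titrations on p53-null or A138V-expressing H1299 cells held 24 hr at 39C, cell ATP then measured, AC50 from Hill model.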
p53null 32C tox: selectivity test: cytotoxicity in p53 null cells, permissive temperature | Potency, µM (doses to about 46.1 µM), usual class: cytotoxic | actives 0.62% (n = 55,000) | H1299-neo p53 null cells, ATP luminescence, 24 h, 32C | AID 903; also: nearly all actives have a fitted effect of over 55% in size
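We seeded p53-null H1299-neo cells, incubated them overnight at 37C, and added compounds across a range up to 46 uM. After 24 hours at 32C, ATP reagent was applied for 20 min at room temperature and luminescence recorded.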
PMP22 txn: PMP22 gene transcription modulation. S16 Pmp22-F2sN Schwann cells, FLuc/NLuc coincidence luminescence, 24 h. Potency, µM (titrated, usually from 57.5 µM), most hits filed as inhibitors. actives 2% (n = 43,000); active = clear falling dose curves in both reporters; inconclusive = both reporters move, but less clearly or upward; inactive = either reporter flat; the % is the NLuc reporter signal
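Transcriptional readout in edited S16(c9) cells: two luciferases reported from the Pmp22 locus, measured in turn after 24 h compound incubation.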
GALC G270D up: galactocerebrosidase G270D activity enhancement, cell-based; Potency, µM (highest dose often 57.5 µM), most hits filed as activators; P54803; 145M-Twi-hGALC-G270D cells (Twitcher mouse brain line with human GALC G270D), HMU-beta-Gal fluorescence, 48 h; actives 0.1% (n = 45,000); also: nearly all actives have a fitted effect of over 65% in size
Target sequence (P54803 whole entry G286D): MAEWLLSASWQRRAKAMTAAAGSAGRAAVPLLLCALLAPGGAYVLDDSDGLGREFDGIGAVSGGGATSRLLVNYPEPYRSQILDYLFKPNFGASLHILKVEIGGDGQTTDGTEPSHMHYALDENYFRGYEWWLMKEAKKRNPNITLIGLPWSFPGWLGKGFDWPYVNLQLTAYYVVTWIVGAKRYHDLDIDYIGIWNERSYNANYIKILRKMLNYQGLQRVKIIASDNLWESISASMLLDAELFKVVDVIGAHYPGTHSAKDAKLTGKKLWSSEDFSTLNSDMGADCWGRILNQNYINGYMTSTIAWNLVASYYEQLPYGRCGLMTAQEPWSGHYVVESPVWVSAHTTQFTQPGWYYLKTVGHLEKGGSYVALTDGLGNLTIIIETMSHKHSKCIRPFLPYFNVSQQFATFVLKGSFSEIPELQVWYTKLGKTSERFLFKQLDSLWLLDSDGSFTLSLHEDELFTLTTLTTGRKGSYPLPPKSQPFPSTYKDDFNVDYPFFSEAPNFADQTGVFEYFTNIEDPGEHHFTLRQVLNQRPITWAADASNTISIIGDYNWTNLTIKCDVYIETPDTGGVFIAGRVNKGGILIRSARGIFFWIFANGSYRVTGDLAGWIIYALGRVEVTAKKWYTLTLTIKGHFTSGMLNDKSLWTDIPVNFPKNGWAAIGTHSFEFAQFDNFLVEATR
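Mutant human GALC (G270D), stably expressed in a Twitcher mouse brain cell line lacking endogenous GALC, is measured in live-treated cells via 6-hexadecanoylamino-4-methylumbelliferyl-β-galactoside hydrolysis (0.1 mM final, pH 5.2) with fluorescent detection.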
mTORC1 inh: inhibitors of mTORC1 signaling in Tsc2-/- p53-/- MEF cells; Tsc2-/- p53-/- MEF, phospho-rpS6 immunofluorescence/PI, 24 h; Potency, µM (doses to about 38.3 µM), most hits filed as inhibitors; actives 0.78% (n = 44,000); AID 493208; also: nearly all actives have a fitted effect of over 50% in size
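Cell-based qHTS: Tsc2-/- p53-/- MEF, 24 h cpd, 37 °C; fix/perm, anti-phospho-S6 Alexa-488 + PI; Acumen 488 nm scan; pS6/PI ratio, % positive cells; rapamycin 7.5 nM = inhibition ref; PI count = viability.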
S16 viability: cytotoxicity in S16 Pmp22-F2sN Schwann cells. actives 0.48% (n = 43,000). S16 Pmp22-F2sN Schwann cells viability, CellTiter-Glo, 24 h. Potency, µM (top dose mostly 57.5 µM), usual class: cytotoxic; also: nearly all actives have a fitted effect of over 65% in size
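S16 Pmp22-F2sN Schwann cells (500-1,000/well) in phenol-red-free DMEM with 10% FBS received 23 nL compound by pin tool for 24 h at 37 °C. Viability was then read as CellTiter-Glo luminescence after 15 min at room temperature.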
Hits are given with their value; i = inactive; ? = inconclusive; nt = no result shown. Compounds with a hit are over-represented: about 3% of the library has one in this group of screens. Unless noted, calls follow the shape of the dose curve; as a rule, active = well fitted curve in the direction sought with a large enough effect; inconclusive = small, poorly fitted or top-dose-only effect, or another doubt; inactive = no such curve, though single readings can be large; an effect the other way counts as inactive or inconclusive.

SMILES	p53null 39C tox	p53null 32C tox	PMP22 txn	GALC G270D up	mTORC1 inh	S16 viability
O=C(Nc1nc2c(s1)CCCC2)c1ccc2ncsc2c1	11µM	13µM	nt	nt	nt	nt
COc1ccc(CSc2nc3ccncc3n2Cc2nc(-c3ccc(OC)c(OC)c3)oc2C)cc1	?	13µM	i	i	i	i
CCc1ccccc1-n1c(N)c(C(=O)OC)c2nc3ccccc3nc21	i	i	i	25µM	i	i
CCN(CC)C(=O)Cn1c(=O)n(CCCCCC(=O)NCc2ccccc2Cl)c(=O)c2sccc21	i	i	?	i	i	i
Cc1cn2c(=O)cc(COC(=O)c3ccc(NC(=O)COc4ccccc4C)cc3)nc2s1	i	i	i	i	?	i
CCCCN(CC)CCNC(=O)Cn1cnc2sc(C)c(S(=O)(=O)N3CCC(C)CC3)c2c1=O	i	i	i	i	i	i
CCN1CCN(CCCNC(=O)c2cc3c(s2)-c2c(C)cccc2OC3)CC1	?	i	?	i	?	25µM
Cc1ccc(C(C)C)c(OCC(=O)Nc2cc(-c3nc4ccccc4[nH]3)ccc2C)c1	7.9µM	?	?	i	13µM	?
Cc1nc2c(C(=O)NCc3ccccc3Cl)cnn2c(C)c1Cc1ccccc1	i	i	?	i	i	i
COc1cc2cc(CNc3ccccc3)c(=O)n(CC(=O)Nc3ccccc3)c2cc1OC	i	i	?	i	i	?
O=C(Cn1c(=O)n(-c2ccccc2)c(=O)c2c3c(sc21)CCC3)c1ccc(Br)cc1	i	i	i	i	i	i
Cc1ccc(NC(=O)CSc2[nH]c(=O)ncc2C)cc1	13µM	11µM	i	i	i	i
CCOc1ccc(CCNC(=O)c2cc3cc4cc(OC)ccc4nc3s2)cc1OCC	i	i	?	i	i	i
CCOC(=O)c1c(N)n(-c2ccccc2CC)c2nc3ccccc3nc12	i	i	?	?	i	i
CCOc1cc(CNCCc2ccccc2)ccc1OCC(=O)NC(C)(C)C	16µM	i	nt	nt	nt	nt
CCS(=O)(=O)c1ncc(Cl)c(C(=O)Nc2ccc(S(=O)(=O)N(C)c3ccccc3)cc2)n1	?	i	1µM	i	0.41µM	4.5µM
COc1ccccc1NC(=O)c1cnc(SCC(=O)N2CCOCC2)n(C)c1=O	i	i	11µM	i	i	i
Cc1cc(NC(=O)CSc2nc(-c3ccccc3F)nc3c2c(=O)n(C)c(=O)n3C)no1	i	i	?	i	i	i
CCc1ccc(-n2c(SCc3ccccc3Cl)nc3[nH]ncc3c2=O)cc1	18µM	?	?	i	i	?
O=S(=O)(NCc1ccc(Cl)cc1)c1ccc(N2CCCCS2(=O)=O)cc1	i	i	?	?	i	?
CCOc1cc(CNCCSc2nnnn2C)ccc1OCc1ccc(Cl)cc1Cl	16µM	?	?	i	?	?
Nc1c(C(=O)NCc2ccccc2)nnn1Cc1cccc(Br)c1	i	i	3µM	i	i	?
CCCOCc1cc(CN2CCN(c3ccccc3OC)CC2)c(O)c2ncccc12	3.2µM	16µM	5.8µM	i	9.3µM	10µM
CCn1cnc2cc(NC(=O)c3ccco3)ccc21	13µM	10µM	nt	nt	nt	nt
COc1ccc2nc3sc(C(=O)Nc4cc(Cl)c(OC)cc4OC)cc3cc2c1	10µM	i	i	i	i	i
SMILES	p53null 39C tox	p53null 32C tox	PMP22 txn	GALC G270D up	mTORC1 inh	S16 viability
COc1ccccc1Cn1cc(C(=O)c2ccc(Cl)cc2)c(=O)c2ccccc21	?	i	?	i	3.3µM	?
Fc1ccccc1Nc1c2c(nc3ccccc13)CCC2	?	i	?	i	i	i
COc1ccc(-c2nc(Cn3c(SCc4cccc(Cl)c4)nc4ccncc43)c(C)o2)cc1	?	i	?	i	i	i
COc1ccc(Nc2nc(N)c3cc(OC)c(OC)cc3n2)cc1	?	?	?	i	18µM	?
CCn1c(CC2C(=O)N(C)c3ccc(Br)cc32)nc2ccccc2c1=O (stereo not drawn)	?	i	?	i	?	i
COc1ccc(C(=O)Nc2nc3c(s2)CCCC3)cc1Cl	?	i	?	i	i	i
CCOc1ccc2oc(=O)cc(CN3CCN(c4ccccc4OC)CC3)c2c1	i	i	?	i	i	i
Cc1cccc(NC(c2cccc(Cl)c2)c2ccc3cccnc3c2O)n1 (stereo not drawn)	2.5µM	?	?	i	?	?
Cc1cccc(C(=O)Nc2nc3c(s2)CCCC3)c1	13µM	13µM	i	i	i	i
COc1cc(OC)cc(C(=O)Nc2cc(-c3nc4ccccc4[nH]3)ccc2C)c1	i	i	i	i	i	i
Cc1ccc(N2CCN(C(=O)c3cn(C)c4ccc(S(=O)(=O)N(C)C5CCCCC5)cc4c3=O)CC2C)cc1 (stereo not drawn)	i	i	?	i	i	i
O=C(Nc1ccc2nn(-c3ccccc3)nc2c1)c1ccco1	i	i	nt	nt	nt	nt
CCN(c1ccccc1)S(=O)(=O)c1ccc(NC(=O)c2nc(S(C)(=O)=O)ncc2Cl)cc1	?	?	1.7µM	i	3.3µM	4.5µM
O=C(CSc1nccn1-c1cccc(Cl)c1)Nc1cccc2ccccc12	i	i	?	i	i	i
Cc1ccc(Nc2c(-c3c[nH]c4ccccc34)nc3ccccn23)cc1	14µM	i	?	i	?	i
CCOc1ccc(CNC(=O)CSc2nnc(C)c3c(C)n(-c4ccccc4)nc23)cc1	25µM	i	i	i	i	i
COc1ccc(N2CCN(C(=O)c3ccc4c(=O)n(CCc5ccc(OC)c(OC)c5)c(=O)[nH]c4c3)CC2)cc1	i	i	13µM	i	i	?
CC(=O)Nc1ccc(S(=O)(=O)Nc2cccc(-c3ccc(N4CCC(C)CC4)nn3)c2)cc1	3.2µM	4µM	nt	nt	i	nt
CCOc1ccccc1CNC(=O)Cn1c(=O)c2cccn2c2ccc(F)cc21	i	i	?	i	i	i
CCCN1C(=O)C(Cc2nc3ccccc3c(=O)n2CC)c2cc(Br)ccc21 (stereo not drawn)	?	i	?	i	15µM	?
CCOC(=O)Cn1c(=O)n(CC2CCCO2)c2nc(-c3ccc(OC)cc3OC)nc(C(N)=O)c21 (stereo not drawn)	i	i	i	i	i	i
O=c1c(N2CCN(c3cccc(C(F)(F)F)c3)CC2)csc2ccc(Cl)cc12	i	i	?	i	i	i
CC(C)CN(c1ccccc1)S(=O)(=O)c1nnc(NC(=O)c2ccco2)s1	2µM	?	i	i	i	i

Assay outcomes as filed in PubChem BioAssay.
